Results reported in PubChem BioAssay AID743279 (National Center for Advancing Translational Sciences (NCATS), 2014).
About 17,000 (4.7%) of roughly 360,000 compounds were called active. About 5% were inconclusive and are not listed. Cut-off read from the data, not from the text of the source: active = activity change below about -50%; inconclusive = mostly about -30% to -49%; inactive = weaker than that. The full list was thinned out, with actives kept by preference.

Experiment: qHTS for Inhibitors of Inflammasome Signaling: IL-1-beta AlphaLISA Primary Screen
Settings: THP-1 LPS/ATP IL-1B secretion, 16 h; at 57.5 µM, active compounds read low
Source text: Inflammasomes are a set of intracellular multi-protein complexes that enable autocatalytic activation of inflammatory caspases and drive the innate immune response to counter harmful agents. […] A qHTS assay, based on AlphaLISA technology, was developed to screen the Molecular Libraries Small Molecule Repository (MLSMR) to look for novel inflammasome inhibitors. The assay detects IL-1B using AlphaLISA anti-IL-1B acceptor and donor beads. A decreased emission signal, indicating reduced IL-1B secretion, is the desired outcome for this assay. NIH Chemical Genomics Center [NCGC] NIH Molecular Libraries Probe Centers Network [MLPCN] MLPCN Grant: MH095513 Assay Provider: Shyam Biswal Ph.D., Johns Hopkins University Immunity. 2012 Jul 27;37(1):85-95. PMID: 22819042 [2] Curr Pharm Des. 2012;18(16):2320-8. PMID: 22390695
Three microliters containing 3000 THP-1 cells were dispensed into the wells of solid, white, tissue culture treated Greiner 1,536-well plates. Library compounds and positive control, Glyburide, were pin-transferred (23 nL) by a Kalypsys pin-tool equipped with a 1,536-pin array, resulting in final compound concentration ranges of 2.5 nM to 57.5 uM. After 1 hr of cell culture incubation (37 °C, 5% CO2), 1 microL of 1 microg/mL lipopolysaccharide (250 ng/mL, final) and 5 mM ATP (1.25 mM, final) were added to stimulate the cells. After 16 hr of cell culture incubation with the compounds, 1.5 uL of anti-IL-1B acceptor beads (6 ug/mL, final) and biotinylated antibody (0.6 nM, final) were added to the plate, followed by a 1 hr incubation at ambient temperature. To detect the secreted IL-1B, 1.5 uL of AlphaLISA SA-Donor beads (24 ug/mL, final) were added, followed by 30 min of incubation in the dark at ambient temperature. The AlphaLISA signal was read by a PerkinElmer EnVision plate reader with an ultrasensitive luminescence detector and 1536 Plate HTS AlphaScreen aperture (excitation of 680nm and emission of 615nm).
% is set by controls: 0 for no effect and ±100 for the full control effect.

| SMILES | activity change |
| --- | --- |
| S=C(Nc1ccc(Cl)cc1Cl)N1CCCC1 | -2.45% (inactive) |
| CSCCC(NC(=O)c1ccccc1)C(=O)N1CCCCCCC1 (stereo unspecified) | -20.8% (inactive) |
| CC(C)c1cc(C(N)=O)c(NC(=O)c2cccc(COc3ccc(Br)cc3)c2)s1 | -75.7% (active) |
| COc1cc(C=C(OC(C)=O)c2ccc3c(c2)OCO3)cc(OC)c1OC | 24.5% (inactive) |
| CC1(C(=O)Nc2cccc3c2CCCC3)CCN1C(=O)C1(c2ccccc2)CC1 (stereo unspecified) | 2.24% (inactive) |
| CN1CCN(c2ccc(NC(=O)c3ccc4c(c3)OCCO4)cc2Cl)CC1 | -72.6% (active) |
| CC(=O)Nc1ccc(C=CC(=O)c2ccc([N+](=O)[O-])cc2)cc1 | 1.95% (inactive) |
| Cc1cc2c(cc1C)NC1(C[C@H]3CCC(=O)N4CC[C@@H](C1)[C@@H]34)C(=NC(C)(C)CC(C)(C)C)N2 (stereo partly specified) | 1.01% (inactive) |
| Clc1ncn(CCOc2ccccc2)c1Cl | -9.73% (inactive) |
| NC(=O)C1(N2CCCCC2)CCN(C2CC(=O)N(Cc3ccc(N4CCCC4=O)cc3)C2=O)CC1 (stereo unspecified) | -8.36% (inactive) |
| CCNC(=O)C1(C)CCN(Cc2ccc(C(=O)OCC)o2)C1 (stereo unspecified) | 0% (inactive) |
| CCOc1ccc(C2c3[nH]c4ccccc4c3CCN2Cc2cn(CC)nc2C)cc1 (stereo unspecified) | 18.2% (inactive) |
| O=C1NC[C@H](CCCCN2CCN(CCc3ccccc3)C(=O)C2=O)N(CC2CCCCC2)C1=O | -14.3% (inactive) |
| O=C(/C=C/c1cccc(C(F)(F)F)c1)N1CCN(c2ccccn2)CC1 | -95.2% (active) |
| CC(C)c1ccc(-c2nn[nH]n2)cc1 | -4.8% (inactive) |
| COc1ccc(C(=O)O/N=C(\N)Cc2ccc(Cl)cc2Cl)cc1OC | -58.9% (active) |
| O=C(OC1CC2CC1[C@H]1CCCCN1C2=O)N1CCOCC1 (stereo partly specified) | 7.59% (inactive) |
| O=C(Nc1ccc(N2CCOCC2)cc1)c1cccc2c(-c3ccc(F)c(F)c3)coc12 | -5% (inactive) |
| CC(CCc1ccccc1)NC(=O)c1cnc(Cl)c(Cl)c1 (stereo unspecified) | 12.3% (inactive) |
| O=C(NC1CCN(Cc2ccccc2)CC1)c1cc(Br)c(Br)[nH]1 | -123% (active) |
| CC(C)n1c(-c2cccs2)nc2ccccc21 | -1.34% (inactive) |
| O=C(c1ccc(N2CCCC2=O)cc1)N1CCN(c2ccc(C(F)(F)F)cc2[N+](=O)[O-])CC1 | -8.61% (inactive) |

| SMILES | activity change |
| --- | --- |
| CC(C)N=C1CCCC1C(=S)SSC(=S)C1CCCC1=NC(C)C (stereo unspecified) | -104% (active) |
| Nc1nc2c(ncn2[C@@H]2O[C@H](CNS(=O)(=O)N3CCc4ccccc4C3)[C@@H](O)[C@H]2O)c(=O)[nH]1 | 0.653% (inactive) |
| CCOC(=O)c1cnn2c(SC)ncnc12 | -22.6% (inactive) |
| CCn1c(C)cc(=O)cc1-c1ccc(Cl)cc1 | 12.5% (inactive) |
| CNC(=O)C1CN(C(=O)c2cccc(S(=O)(=O)N3CCc4ccccc43)c2)c2ccccc2O1 (stereo unspecified) | 31.5% (inactive) |
| O=C1CS(=O)CN1c1ccc(Oc2ccccc2)cc1 (stereo unspecified) | 15% (inactive) |
| CC1(C(=O)NS(=O)(=O)c2ccc(Cl)cc2)CCN1C(=O)CC1CCCC1 (stereo unspecified) | 24.4% (inactive) |
| Cc1ccc(-c2noc(CSc3nnc(-c4ccncc4)n3-c3ccc(F)cc3)n2)cc1 | -15.2% (inactive) |
| O=C(O)CC1(CC(=O)Nc2cccc(C(F)(F)F)c2)CCCC1 | 16.7% (inactive) |
| COc1ccccc1N1CCN(/N=C/c2ccc(O)cc2O)CC1 | -21.9% (inactive) |
| CCc1ccccc1NC(=O)CN1CCN(C(=O)c2cc(C3CC3)nn2-c2ccccc2)CC1 | -18.2% (inactive) |
| CC(C)n1cnc2c(Nc3cccc(Cl)c3)nc(N(CCO)CCCO)nc21 | -97.4% (active) |
| Cc1cccc(C(=O)N2CCc3c([nH]c4ccccc34)C2CC(C)C)n1 (stereo unspecified) | 7.12% (inactive) |
| CCOC(=O)C1=C(c2ccccc2)NC(=O)NC1c1cc(OC)c(OC)cc1OC (stereo unspecified) | -5.44% (inactive) |
| CCCCc1nc2ccccc2c(NC(=O)CN2CCN(C)CC2)c1CCC | -6.28% (inactive) |
| NC(CSC(c1ccccc1)(c1ccccc1)c1ccc(-c2ccccc2)cc1)C(=O)O (stereo unspecified) | 1.83% (inactive) |
| Cc1cccc(C2c3c(n(C)c(=O)n(C)c3=O)N=C3c4ccccc4C(=O)C32)c1 (stereo unspecified) | 13.5% (inactive) |
| CNc1cncc(-c2ccc(NS(C)(=O)=O)cc2)n1 | 6.32% (inactive) |
| COC(=O)c1cc2n(n1)CCCNC2=O | -12.8% (inactive) |
| O=C(OCCOc1ccccc1Cl)c1cc(S(=O)(=O)N2CCCCC2)ccc1N1CCOCC1 | 11.6% (inactive) |
| C=C1C(=O)OC2C1CCC(C)=CCCC1(C)OC21 (stereo unspecified) | -113% (active) |
| CCOc1nc(OCC)nc(-n2cc(-c3ccccc3)nn2)n1 | -60.1% (active) |

| SMILES | activity change |
| --- | --- |
| CCCc1nnc(NC(=O)CCC(=O)N2CCN(S(=O)(=O)c3ccc(OC)cc3)CC2)s1 | -1.97% (inactive) |
| CCN1CCC(O)(/C=C/c2ccc(C)cc2)C(C(=O)/C=C/c2ccc(C)cc2)C1 (stereo unspecified) | -1.25% (inactive) |
| CC1=C(C(=O)N2CCOCC2)CC(CC(=O)NCCN2CCOCC2)C(=O)N1CCC1=CCCCC1 (stereo unspecified) | 11.4% (inactive) |
| Cc1ccc(S(=O)(=O)NCC(=O)N(CC(=O)NC(C)(C)C)Cc2cccs2)cc1 | 14.4% (inactive) |
| c1ccc(Nc2nc(N3CCOCC3)c3ccccc3n2)cc1 | -109% (active) |
| Brc1ccc(OCCn2ccnc2)cc1 | -15% (inactive) |
| COc1ccc(CN2CCN(Cc3cn(C)nc3-c3ccccc3)CC2CCO)c(C)c1C (stereo unspecified) | -57.9% (active) |
| CCOC(=O)Cc1csc(NC(NC(=O)OCC)(C(F)(F)F)C(F)(F)F)n1 | 2.86% (inactive) |
| CCOc1ccc(Br)cc1S(=O)(=O)Nc1cccc(S(=O)(=O)N(CC)CC)c1 | -3.12% (inactive) |
| Cc1nn(-c2ccccc2)c2c1c(C)c(CCC(=O)NCC1CCCO1)c(=O)n2C (stereo unspecified) | -20.2% (inactive) |
| Cc1nc(N)sc1N=Nc1c(C)n(C)n(-c2ccccc2)c1=O | 15.5% (inactive) |
| CCCC(C(=O)OCCN(CC)CC)(c1ccccc1)c1ccccc1 | -14.1% (inactive) |
| Cc1cc(NC(=O)CSc2nccn2-c2ccc([N+](=O)[O-])cc2)no1 | 45.3% (inactive) |
| Cc1c(NC(=O)C(=O)N/N=C/c2cccs2)c(=O)n(-c2ccccc2)n1C | -21.9% (inactive) |
| CCC(C)N(C(=O)CSc1nnnn1-c1ccccc1OC)C1CCS(=O)(=O)C1 (stereo unspecified) | -14.9% (inactive) |
| Cc1ccc(C(=O)OCC(=O)NC2CCCCCCC2)cc1C | 8.07% (inactive) |
| O=C1OCCC1=COCCCCOC=C1CCOC1=O | 2.81% (inactive) |
| CCn1c(=N)n(CC(=O)c2cccc(OC)c2)c2ccccc21 | -63% (active) |
| O=C1/C(=C\c2ccc([N+](=O)[O-])cc2)CS(=O)(=O)C/C1=C/c1ccc([N+](=O)[O-])cc1 | -99.9% (active) |
| CCCC(C(=O)N1CCOCC1)N1C(=O)C2C3C=CC(C3)C2C1=O (stereo unspecified) | -7.71% (inactive) |
| CCc1ccc(OCC(=O)NCC(c2ccc(Cl)cc2)N2CCCCC2)cc1 (stereo unspecified) | -99.8% (active) |
| CN(C)C(CNC(=O)c1cc2ccccc2o1)c1ccccc1 (stereo unspecified) | -4.24% (inactive) |

| SMILES | activity change |
| --- | --- |
| C[C@H](CO)N1C[C@H](C)[C@H](CN(C)CC2CC2)Oc2ccc(NC(=O)CCN3CCOCC3)cc2C1=O | 18.8% (inactive) |
| COc1ccc2c(c1)CCC/C2=N\OC(=O)c1ccccc1F | -13.5% (inactive) |
| Cc1nn(-c2ccccc2)c(C)c1NC(=O)CCl | -95% (active) |
| O=C(OC12CC3CC(CC(C3)C1)C2)c1ccc(NCc2cc(O)ccc2O)cc1 | -102% (active) |
| CCCCN1C(=O)C(CC(=O)NCc2cccs2)CC(C(=O)N2CCCCCC2)=C1C (stereo unspecified) | 7% (inactive) |
| c1cnc(NC2C3CC4CC(C3)CC2C4)nc1 (stereo unspecified) | 16.6% (inactive) |
| Cc1cccc(-n2cc(CN3CCN(C(=O)c4ncn[nH]4)CC3)c(-c3cccc(F)c3)n2)c1 | 0.119% (inactive) |
| CN1CCC(N(C)C(=O)c2ccc(Cl)c(S(=O)(=O)Nc3ccc(Cl)cc3)c2)CC1 | -20% (inactive) |
| CCOc1ccc2[nH]c(C(=O)N/N=C/c3cccc(OC)c3OC)cc2c1 | 0% (inactive) |
| CN(C)c1ccc(Nc2c3c4c(cccc4n(C)c2=O)C(=O)c2ccccc2-3)cc1 | -11.1% (inactive) |
| O=C(Cc1cccc2ccccc12)NNC(=O)Nc1ccc(Cl)cc1 | -50% (active) |
| C=CCC[C@H](Cc1ccc(F)cc1)C(=O)OC[C@H](C)NC(=O)[C@H](CC=C)CC(=O)N(CCO)Cc1ccccc1 | -17.2% (inactive) |
| O=C(C[C@H]1CC[C@H]2[C@@H](COC[C@H](O)CN2C(=O)c2ccccn2)O1)N1CCN(c2ccccc2)CC1 | 18.8% (inactive) |
| CC(=O)COc1ccc2c(-c3ccccc3)cc(=O)oc2c1 | -27.2% (inactive) |
| CCOC(=O)Nc1sc(C(=O)N(C)C)c(C)c1C(=O)OCC | 20.1% (inactive) |
| O=C1OCCN1C(=O)[C@H]1[C@H](c2ccc(Cl)cc2)C(c2cccc(Cl)c2)=NN1c1ccc(Br)cc1 | -23.1% (inactive) |
| Cc1cc2oc(C(=O)Nc3c(C)n(C)n(-c4ccccc4)c3=O)c(C)c2cc1Cl | 0% (inactive) |
| COc1ccc(-c2nnc(-c3ccc4ccccc4c3)o2)cc1 | -20.9% (inactive) |
| C[C@@H]1CN([C@H](C)CO)S(=O)(=O)c2ccc(C#CC3CCCCC3)cc2O[C@H]1CN(C)C(=O)Cc1ccncc1 | -1.14% (inactive) |
| COc1ccccc1NC(=O)CC(NCCN(C)C)C(=O)O (stereo unspecified) | 12.6% (inactive) |
